Assay results as given in PubChem BioAssay AID652257 (The Scripps Research Institute Molecular Screening Center, 2013).
Several values for one entry are separate records, joined by “and”; a condition that tells them apart may be missing. Equal entries are not always repeated. Out of some 370,000 compounds screened, about 4,800 (1.3%) were called active. The sample as a whole holds a higher share of actives than the screen did. Unmarked numbers belong to inactive results.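 The calls were made as follows: active = inhibition above about 21% made by adding two undisclosed values (limit read from the data); inactive = the rest.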

Target: Protein arginine N-methyltransferase 1 (Homo sapiens) (UniProt Q99873)
Sequence (Q99873 whole entry, looked up): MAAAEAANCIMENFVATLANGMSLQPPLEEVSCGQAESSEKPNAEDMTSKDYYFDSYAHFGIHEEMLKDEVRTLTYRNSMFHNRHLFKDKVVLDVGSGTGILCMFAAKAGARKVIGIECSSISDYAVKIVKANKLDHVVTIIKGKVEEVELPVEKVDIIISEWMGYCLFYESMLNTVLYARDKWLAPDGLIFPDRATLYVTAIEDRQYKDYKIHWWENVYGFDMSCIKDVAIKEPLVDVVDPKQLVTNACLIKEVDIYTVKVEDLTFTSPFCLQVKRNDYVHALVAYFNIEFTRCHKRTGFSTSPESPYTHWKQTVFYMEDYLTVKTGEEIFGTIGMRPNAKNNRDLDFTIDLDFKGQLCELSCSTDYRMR
Test: PRMT1 methyltransferase inhibitors, primary screen, biochemical, fluorescence polarization (AID 652257)
Details: recombinant PRMT1, activity-based probe fluorescence polarization; at 2.79 µM; active compounds read high

| Compound | inhibition |
| --- | --- |
| COC1=CC(=O)OC(c2ccc(OC)cc2)C1 (stereo not given) | -1.99% |
| CC(=NNC(=S)N1CCCCCC1)c1ccccn1 | 25.4% (active) |
| Cc1ccccc1CN1C[C@@H]2C[C@@H](c3cn(C)nc3-c3ccccc3)N3CCC[C@@]23C1=O | 67.8% (active) |
| CC(C)(C)NC(=O)COc1ccc(CNc2ccc3[nH]c(=O)[nH]c3c2)cc1 | 35.9% (active) |
| CC(=O)Oc1ccc(N(C(C)=O)S(=O)(=O)c2ccc3ccccc3c2)cc1Br | -3.71% |
| CCOc1ccc2[nH]c(=S)sc2c1 | 10.4% |
| C[C@H]1CCC/C=C/C(=O)c2c(O)cc(O)cc2CC(=O)O1 | 7.7% |
| Cc1ccc(NC(=S)NNC(=O)CSc2nnc(SCc3ccccc3Cl)s2)cc1 | -4.6% |
| CCOC(=O)C1(Cc2ccc(Cl)cc2)CCN(C(=O)C2=NNC(=O)CC2)CC1 | 3.16% |
| CCCOc1ccc(C(=O)C(CCC(CNCC)C(=O)c2ccc(OCCC)cc2)CNCC)cc1 (stereo not given) | -1.8% |
| CCc1ccccc1NC(=O)CSc1nnc(-c2cccs2)o1 | -1.47% |
| Cc1cccc(NC(=O)CSc2nc3c(c(=O)[nH]2)CCCC3)c1C | -0.58% |
| CC(=O)c1ccc(N2CCN(CC(=O)Nc3ccccc3N3CCOCC3)CC2)cc1 | -1.3% |
| O=C(C1CC(=O)N(c2ccc(F)cc2)C1)N1CCN(c2ccccc2)CC1 (stereo not given) | -0.62% |
| Cc1ccc(Cc2c(-c3ccc(Cl)cc3)nc3c4ccccc4ccn23)cc1 | -0.73% |
| Cc1cccnc1NC(=O)Cn1c(=O)oc2ccccc21 | 5.97% |
| COc1ccc(NC(=O)CN(C)C(=O)c2cc(-c3ccc(C)o3)nc3ccccc23)cc1 | 26.9% (active) |
| N#CCC(=O)NC(=O)NCC1CC1 | 1.85% |
| O=C(NC1CCC1)c1ccc(C#Cc2cccc(F)c2)c[n+]1[O-] | -4.9% |
| Cc1ccc(Cc2c(-c3ccc(C)cc3)nc3c4ccccc4ccn23)cc1 | -3.94% |
| CCN(CC(=O)Nc1ccc(OC)cc1)C(=O)c1ccc(Cl)c(S(=O)(=O)N2CCCC2)c1 | -2.9% |
| CN(C)c1ccc(N/C=C/C(=O)C(F)(F)F)cc1 | 36.9% (active) |
| CCN(CC)CCCC(C)n1c2nc(=O)[nH]c(=O)c-2nc2cc(Cl)ccc21 (stereo not given) | 161% (active) |

| Compound | inhibition |
| --- | --- |
| O=C1CCN(CCCc2ccccc2)CCN1CCO | -6.27% |
| COc1cccc(/C=C2\CC3(OC(C)=O)CCCN2C3)c1 (stereo not given) | -1.33% |
| CCOc1ccc(Oc2c(Cl)cnn(-c3ccc(C)cc3)c2=O)cc1 | -1.68% |
| O=C(NCc1ccccc1)[C@@H]1CCCN1C(=O)[C@H]1CCCN1C(=O)c1cccc(Cl)c1 | -3.52% |
| C=C1c2c(Cl)ccc(O)c2C(O)=C2C(=O)[C@]3(O)C(O)=C(C(N)=O)C(=O)[C@@H](N(C)C)[C@@H]3[C@@H](O)C12 (stereo not given in full) | 44.5% (active) |
| CCOc1ccc(C(=O)CCC(=O)NC2=NCCS2)cc1 | 0.3% |
| C=CC1=C(C(=O)O)N2C(=O)[C@@H](NC(=O)/C(=N\OCC(=O)O)c3csc(N)n3)[C@H]2SC1 | 23.7% (active) |
| Cc1cc(C(=O)Nc2ccc(C)c(S(=O)(=O)N3CCOCC3)c2)c2ccccc2n1 | 0.88% |
| COc1ccccc1CN(C)C(=O)C1(c2ccc(Cl)cc2)CC1 | -2.06% |
| COc1ccc(Cn2ccc3ccc(-c4ccc5ccn(Cc6ccccc6C)c5c4)cc32)cc1 | 5.02% |
| O=C(CSc1cccc[n+]1[O-])NCCCc1ccccc1 | -1.06% |
| Cc1cc2nc3c(=O)n(Cc4ccccc4)c(=O)[nH]c3nc2cc1N | 142% (active) |
| COc1cc(C(=S)NC2CCCCC2)ccc1O | 29% (active) |
| CCOC(=O)[C@]12CCCC3=C1N(CCC3)C(=O)[C@@H](CC(=O)N1CCSCC1)C2 | -9.78% |
| CCOC(=O)c1ccccc1NC(=O)CSc1nc2c(sc(=S)n2CC)c(=O)[nH]1 | 19% |
| CCOC(=O)[C@@]12CCC3=C1N(CCC3)C(=O)[C@H](CC(=O)N1CCN(C(=O)c3ccco3)CC1)C2 | -2.33% |
| Cc1cc(C)nc(NC(=S)N2CCN(c3ccc(C(F)(F)F)cn3)CC2)c1 | 7.93% |
| Cc1cc(NS(=O)(=O)c2ccc(NC(=O)CSc3nnc(SCc4ccc(F)cc4)s3)cc2)nc(C)n1 | 1.42% |
| O=C(NCc1ccco1)C1CCCN(S(=O)(=O)c2ccc(Cl)s2)C1 (stereo not given) | -5.05% |
| COCCN(C(=O)c1ccco1)c1nnc(-c2ccc(OC)cc2)s1 | 1.28% |
| CC(NCc1ccco1)C(=O)N1CCCCC1 (stereo not given) | -2.09% |
| CC(C)N1CCCCC(NC(=O)c2ccc3ccccc3c2)C1=O (stereo not given) | 1.16% |
| CC1CCN(C(=O)CSc2nnc(-c3ccco3)n2N)CC1 | -3.61% |

| Compound | inhibition |
| --- | --- |
| COc1ccc(NC(=O)CSc2nc(SC)ns2)c(OC)c1 | 36.5% (active) |
| COc1ccc(CCNC2=CC(=O)CC(C)(C)C2)cc1 | -4.15% |
| O=C(CSc1nc2ccccc2nc1N1CCCCC1)N1CCN(S(=O)(=O)c2cccc([N+](=O)[O-])c2)CC1 | 0.86% |
| O=C(Nc1cccc(S(=O)(=O)N2CCOCC2)c1)C12CC3CC(CC(C3)C1)C2 | 2.62% |
| CN(Cc1ccc(F)cc1)C(=O)COc1ccc2ccccc2c1 | 6.77% |
| CC(C)(C)OC(=O)NCCc1ccccc1/C=C/S(=O)(=O)NCc1ccc(F)cc1 | 0.24% |
| O=C(CSc1ncn[nH]1)Nc1ccnc2ccccc12 | 0.32% |
| Cc1ccc(C(=O)CSc2nc3ccccc3c(=O)n2N)o1 | 6.79% |
| O=C1CCC2(CCC(c3ccc(Cl)cc3)CC2)N1CCO (stereo not given) | -4.08% |
| O=C(CN1CCN(c2ccccc2O)CC1)NC(=O)NCc1ccccc1 | -0.8% |
| Cc1ccc(CSCC(N)C(=O)O)cc1 (stereo not given) | 0.39% |
| Cc1ccc(C(=O)NCC(=O)NC2CC2)cc1 | -3.08% |
| CN(C)C(=O)CCc1ccc2c3c([nH]c2c1)[C@]1(CCc2ccccc2)[C@@H](C(=O)N2CCCCC2)C[C@H](CC(=O)NCCC2=CCCCC2)C(=O)N1CC3 | -1.05% |
| CC1(c2ccccc2Cl)NC(=O)N(CC(=O)NC(=O)NCc2ccco2)C1=O (stereo not given) | 5.3% |
| Cc1ccnc(SC2CC(=O)N(c3ccccc3)C2=O)n1 (stereo not given) | 8.05% |
| Cn1ccnc1SCC(=O)Nc1ccc2c(c1)OCCO2 | 5.34% |
| Cc1cc(NC(=O)C(C)SCC(=O)Nc2cccc(S(=O)(=O)N3CCCCCC3)c2)no1 (stereo not given) | 71.1% (active) |
| CCN(CC)C(=O)c1sc2nc(-c3ccccc3)ccc2c1N | 23.1% (active) |
| CCN(CC)C(=O)CC[C@H]1CC[C@]2(CCCN(Cc3ccc(Cl)cc3)C2)O1 | -4.34% |
| Cc1sc2nc(CSCC(=O)NC3CCCCC3)[nH]c(=O)c2c1C | 22.1% (active) |
| CCOc1ccc(N(C)Cc2cc(=O)oc3ccc(OC)cc23)cc1 | -2.23% |
| COc1ccc(S(=O)(=O)N2CCCCC2)cc1NC(=O)COc1ccccc1 | 2% |
| O=C(CNS(=O)(=O)c1ccccc1F)N1CCN(c2ccccn2)CC1 | 2.96% |

| Compound | inhibition |
| --- | --- |
| Cc1ccc(C)c(NC(=O)CCS(=O)(=O)c2ccccc2)c1 | 10% |
| CC(C)CNC(=O)COC(=O)/C=C/c1ccco1 | 3.56% |
| C=CCNC(=S)NNC(=O)COc1c(Cl)cc(Cl)cc1Cl | 1.94% |
| O=C(CSc1nc2sc3c(c2c(=O)n1-c1ccccc1)CCCC3)NN=Cc1ccc(OCc2ccccc2)cc1 | 0.97% |
| CCOC(=O)Cc1csc(SCC(=O)Nc2ccc(C)cc2F)n1 | 1.96% |
| C=CCN1C(=O)[C@@H](CC(=O)N2CCN(C(=O)c3ccco3)CC2)[C@]2(C(=O)OC)CCCCC=C12 | 0.68% |
| COc1ccc(NC(=O)C2C3CCC(O3)C2C(=O)O)cc1OC (stereo not given) | 1.91% |
| C=CCn1c(SCC(N)=O)nnc1-c1ccccc1OC | 5.94% |
| O=S(=O)(Cc1nnnn1-c1ccc(Br)cc1)c1ccc(F)cc1 | -3.12% |
| Cc1ccc(Cn2cc(CN3[C@@H](C)COc4cc(Br)ccc4S3(=O)=O)nn2)cc1 | 0.27% |
| O=C(NC(=S)N1CCN(Cc2ccccc2)CC1)c1ccccc1 | 0.22% |
| COCCNC(=O)Nc1ccc2nc(-c3ccco3)c(-c3ccco3)nc2c1 | 88.9% (active) |
| C[C@H]1[C@H](NC(=O)c2cccc(N(C)C)c2)CC[C@@]23CCCN2C(=O)CCC[C@@H]13 | -0.17% |
| Cc1ccccc1NC(=O)COC(=O)c1ccc(Sc2ncn[nH]2)c([N+](=O)[O-])c1 | -0.43% |
| CCO/C([O-])=N/c1c[n+](N2CCOCC2)no1 | -1.72% and 4.84% |
| CN(C(=O)CN1CCN(c2cc(-c3ccc(OCc4ccccc4)cc3)ncn2)CC1)c1ccccc1 | -1.91% |
| CC1(C(=O)NCc2ccc3c(c2)OCO3)CCN1C(=O)Cc1cccs1 (stereo not given) | 0.09% |
| CN1CCN(C(=O)c2cnn(-c3ccccc3)c2NC(=O)c2ccc([N+](=O)[O-])cc2)CC1 | 4.06% |
| Cc1cccc(CS(=O)(=O)c2ncc(Cl)c(C(=O)Nc3ccc(F)cc3)n2)c1 | 31.4% (active) |
| CCc1ccccc1NC(=S)Nc1cc(OC)c(NC(=O)C(C)C)cc1OC | 22.1% (active) |
| CNc1nc(=O)n(C2CCCO2)cc1C (stereo not given) | 4.11% |
